Common to all, as to test: DAPPL (digital affinity profiling via proximity ligation, sequencing); 10 mM Tris-HCl pH 7.5, 50 mM NaCl, 1 mM DTT, 4% glycerol, room temperature, 30 min; GST-TFs on glutathione beads, 16-mer random dsDNA library, 0.1% formaldehyde crosslink after washing; high values mean tight binding
For one experiment, the target named is T1, FEV (Homo sapiens, UniProt Q99581 1-238).
T1 sequence: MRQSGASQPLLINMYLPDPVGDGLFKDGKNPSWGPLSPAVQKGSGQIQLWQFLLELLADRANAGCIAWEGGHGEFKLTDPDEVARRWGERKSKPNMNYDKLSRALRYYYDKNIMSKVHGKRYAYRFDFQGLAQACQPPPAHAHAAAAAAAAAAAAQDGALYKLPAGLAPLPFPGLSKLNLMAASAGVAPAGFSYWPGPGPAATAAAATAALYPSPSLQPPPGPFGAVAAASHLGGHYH
Conditions: protein: recombinant; tags: N-terminal GST; dsDNA, one strand shown. Put shortly: (§1)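 Binding signal is each hexamer's read frequency for a factor divided by its frequency in the tag-only sample. The factors were GST-fused human transcription factors from yeast, captured on glutathione beads, DNA-barcoded and pooled with that sample. Pools were incubated with 200 nmole of a random double-stranded 16-mer DNA library in Tris/NaCl/DTT/glycerol buffer at room temperature for 30 min, then washed, crosslinked with 0.1% formaldehyde, proximity-ligated with BsaI/T4 ligase (1 h, 37 °C), PCR-amplified and sequenced on an Illumina NextSeq500.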

In a further experiment the target is ETV5 (Homo sapiens, UniProt P41161 1-510). Conditions: protein: recombinant; tags: N-terminal GST; dsDNA, one strand shown. In a few lines: as §1
Chain of ETV5 (P41161 whole entry): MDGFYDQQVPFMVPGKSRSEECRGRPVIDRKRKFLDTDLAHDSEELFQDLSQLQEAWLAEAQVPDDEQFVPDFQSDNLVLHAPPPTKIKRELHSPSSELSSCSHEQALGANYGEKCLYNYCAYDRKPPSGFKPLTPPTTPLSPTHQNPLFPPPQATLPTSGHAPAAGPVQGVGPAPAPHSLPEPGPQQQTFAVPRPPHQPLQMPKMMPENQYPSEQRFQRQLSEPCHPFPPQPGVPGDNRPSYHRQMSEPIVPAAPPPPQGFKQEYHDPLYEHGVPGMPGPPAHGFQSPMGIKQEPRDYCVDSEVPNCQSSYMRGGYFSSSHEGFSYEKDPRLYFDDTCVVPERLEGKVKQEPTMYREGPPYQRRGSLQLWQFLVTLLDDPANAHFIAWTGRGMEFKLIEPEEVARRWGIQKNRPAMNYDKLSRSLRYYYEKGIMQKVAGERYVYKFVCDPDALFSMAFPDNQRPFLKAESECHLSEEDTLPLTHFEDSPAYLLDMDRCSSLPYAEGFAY
A further experiment addresses HSF1 (Homo sapiens, UniProt Q00613 1-529). The following applies: protein: recombinant; tags: N-terminal GST; chain copies: 3; dsDNA, one strand shown. Put shortly: as §1
A further experiment has as its target T2, SPIC (Homo sapiens, UniProt Q8N5J4 1-248).
T2 sequence: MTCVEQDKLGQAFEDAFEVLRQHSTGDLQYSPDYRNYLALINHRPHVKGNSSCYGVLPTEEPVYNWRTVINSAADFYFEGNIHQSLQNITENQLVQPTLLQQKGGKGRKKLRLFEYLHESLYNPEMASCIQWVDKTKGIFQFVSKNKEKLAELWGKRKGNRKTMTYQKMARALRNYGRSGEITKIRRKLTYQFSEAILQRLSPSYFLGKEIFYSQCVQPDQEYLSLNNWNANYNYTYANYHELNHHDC
Conditions: protein: recombinant; tags: N-terminal GST; dsDNA, one strand shown. Put shortly:
as §1

The next experiment concerns the target ELF4 (Homo sapiens, UniProt Q99607 1-663). The following applies: protein: recombinant; tags: N-terminal GST; dsDNA, one strand shown. In a few lines: as §1
The target of a further experiment is T3, ELK4 (Homo sapiens, UniProt P28324-2 1-405).
T3 sequence: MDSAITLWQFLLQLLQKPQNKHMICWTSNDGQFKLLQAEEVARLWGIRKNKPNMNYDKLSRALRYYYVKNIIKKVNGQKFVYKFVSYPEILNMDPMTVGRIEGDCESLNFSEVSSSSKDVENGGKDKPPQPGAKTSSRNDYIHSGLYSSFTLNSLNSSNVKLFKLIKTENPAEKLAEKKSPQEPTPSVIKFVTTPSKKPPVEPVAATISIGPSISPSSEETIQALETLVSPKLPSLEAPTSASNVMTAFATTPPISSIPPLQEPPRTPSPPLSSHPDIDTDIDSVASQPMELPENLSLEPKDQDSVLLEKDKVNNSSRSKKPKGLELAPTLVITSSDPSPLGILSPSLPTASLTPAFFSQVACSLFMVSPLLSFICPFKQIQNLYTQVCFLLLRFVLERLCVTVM
The following applies: protein: recombinant; tags: N-terminal GST; dsDNA, one strand shown. Put shortly: as §1

A further experiment deals with T4, ETV2 (Homo sapiens, UniProt O00321 1-342).
T4 sequence: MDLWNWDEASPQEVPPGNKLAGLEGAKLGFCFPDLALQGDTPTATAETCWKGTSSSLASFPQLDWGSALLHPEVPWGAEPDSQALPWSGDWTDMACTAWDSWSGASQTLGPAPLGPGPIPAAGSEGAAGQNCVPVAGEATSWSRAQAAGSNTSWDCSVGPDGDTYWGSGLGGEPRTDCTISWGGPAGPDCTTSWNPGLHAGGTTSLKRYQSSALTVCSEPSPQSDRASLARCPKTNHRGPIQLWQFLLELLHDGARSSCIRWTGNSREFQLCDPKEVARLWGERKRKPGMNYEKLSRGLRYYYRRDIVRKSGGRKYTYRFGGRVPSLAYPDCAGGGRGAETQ
The following applies: protein: recombinant; tags: N-terminal GST; dsDNA, one strand shown. Put shortly:
as §1

A further experiment concerns the target T5, ELF3 (Homo sapiens, UniProt P78545 1-371).
T5 sequence: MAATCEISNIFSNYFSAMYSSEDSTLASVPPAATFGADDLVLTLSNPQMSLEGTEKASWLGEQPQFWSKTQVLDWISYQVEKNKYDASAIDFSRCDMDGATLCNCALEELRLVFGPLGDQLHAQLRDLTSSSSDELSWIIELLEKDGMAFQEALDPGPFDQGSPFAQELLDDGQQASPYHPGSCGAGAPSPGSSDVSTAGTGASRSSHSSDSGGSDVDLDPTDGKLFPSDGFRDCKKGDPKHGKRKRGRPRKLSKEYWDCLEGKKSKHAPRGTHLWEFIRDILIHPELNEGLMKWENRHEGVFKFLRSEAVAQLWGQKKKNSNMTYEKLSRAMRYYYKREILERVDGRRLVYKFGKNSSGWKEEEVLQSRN
The following applies: protein: recombinant; tags: N-terminal GST; dsDNA, one strand shown. Put shortly:
as §1

The next experiment addresses CRX (Homo sapiens, UniProt O43186 1-299). Conditions: protein: recombinant; tags: N-terminal GST; dsDNA, one strand shown. In a few lines: as §1
For the next experiment, the target named is ETV1 (Homo sapiens, UniProt P50549 1-477). Conditions: protein: recombinant; tags: N-terminal GST; dsDNA, one strand shown. Put shortly: as §1
Chain of ETV1 (P50549 whole entry): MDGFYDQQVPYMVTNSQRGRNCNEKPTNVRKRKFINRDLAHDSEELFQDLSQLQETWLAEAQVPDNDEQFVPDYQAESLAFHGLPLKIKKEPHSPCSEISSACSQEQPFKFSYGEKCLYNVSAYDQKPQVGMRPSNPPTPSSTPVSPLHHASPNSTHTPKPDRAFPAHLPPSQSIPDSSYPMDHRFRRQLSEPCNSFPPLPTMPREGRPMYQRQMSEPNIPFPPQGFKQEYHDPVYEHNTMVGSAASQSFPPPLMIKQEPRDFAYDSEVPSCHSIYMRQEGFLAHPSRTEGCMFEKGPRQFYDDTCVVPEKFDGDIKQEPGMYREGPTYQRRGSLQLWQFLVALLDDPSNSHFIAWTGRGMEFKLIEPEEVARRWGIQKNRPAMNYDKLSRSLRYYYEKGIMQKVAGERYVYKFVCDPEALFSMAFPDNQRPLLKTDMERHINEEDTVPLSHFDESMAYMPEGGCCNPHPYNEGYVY
The next experiment concerns the target T6, ERF (Homo sapiens, UniProt P50548 1-548).
T6 sequence: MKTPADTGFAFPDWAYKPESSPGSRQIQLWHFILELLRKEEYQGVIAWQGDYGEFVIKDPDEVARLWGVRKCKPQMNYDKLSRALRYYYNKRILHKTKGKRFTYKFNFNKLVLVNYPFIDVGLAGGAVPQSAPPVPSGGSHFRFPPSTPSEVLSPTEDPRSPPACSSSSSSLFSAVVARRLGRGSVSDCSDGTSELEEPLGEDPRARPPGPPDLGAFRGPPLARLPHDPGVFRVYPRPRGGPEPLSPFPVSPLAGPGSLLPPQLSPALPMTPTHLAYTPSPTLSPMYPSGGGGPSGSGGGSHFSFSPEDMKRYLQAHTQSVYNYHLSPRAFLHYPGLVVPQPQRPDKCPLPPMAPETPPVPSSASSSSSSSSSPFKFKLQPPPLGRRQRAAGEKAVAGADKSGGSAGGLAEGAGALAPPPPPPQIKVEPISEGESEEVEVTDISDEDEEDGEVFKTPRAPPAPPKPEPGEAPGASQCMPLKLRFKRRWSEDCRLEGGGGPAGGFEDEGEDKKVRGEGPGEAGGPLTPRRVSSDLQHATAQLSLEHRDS
Conditions: protein: recombinant; tags: N-terminal GST; dsDNA, one strand shown. In a few lines:
as §1

The target in a further experiment is T7, ETV3L (Homo sapiens, UniProt Q6ZN32 1-361).
T7 sequence: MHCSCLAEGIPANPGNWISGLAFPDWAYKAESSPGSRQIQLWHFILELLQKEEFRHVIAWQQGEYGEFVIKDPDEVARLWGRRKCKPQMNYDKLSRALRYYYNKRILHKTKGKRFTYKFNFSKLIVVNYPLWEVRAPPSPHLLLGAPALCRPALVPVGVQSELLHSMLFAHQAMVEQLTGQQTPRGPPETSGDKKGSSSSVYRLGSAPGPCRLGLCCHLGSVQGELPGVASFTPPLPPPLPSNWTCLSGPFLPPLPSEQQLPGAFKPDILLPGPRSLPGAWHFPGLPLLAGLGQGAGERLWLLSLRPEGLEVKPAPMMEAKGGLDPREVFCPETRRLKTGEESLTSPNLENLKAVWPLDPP
The following applies: protein: recombinant; tags: N-terminal GST; dsDNA, one strand shown. Put shortly: as §1

The target in the next experiment is T8, ETS2 (Homo sapiens, UniProt P15036 1-469).
T8 sequence: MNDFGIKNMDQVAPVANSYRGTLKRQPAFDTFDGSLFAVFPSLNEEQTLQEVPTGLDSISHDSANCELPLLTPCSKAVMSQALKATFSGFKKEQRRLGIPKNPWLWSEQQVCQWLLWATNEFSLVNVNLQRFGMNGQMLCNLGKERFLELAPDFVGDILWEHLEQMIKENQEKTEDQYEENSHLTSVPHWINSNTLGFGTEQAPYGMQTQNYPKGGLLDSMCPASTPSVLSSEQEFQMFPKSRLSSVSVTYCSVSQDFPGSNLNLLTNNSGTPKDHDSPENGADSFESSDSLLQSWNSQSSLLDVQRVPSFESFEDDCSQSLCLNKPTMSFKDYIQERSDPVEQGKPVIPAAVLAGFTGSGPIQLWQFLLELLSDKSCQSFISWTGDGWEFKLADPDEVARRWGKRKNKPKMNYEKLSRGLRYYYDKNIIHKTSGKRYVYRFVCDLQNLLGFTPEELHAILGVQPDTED
The following applies: protein: recombinant; tags: N-terminal GST; dsDNA, one strand shown. Put shortly: as §1

A further experiment has as its target T9, SPDEF (Homo sapiens, UniProt O95238 1-335).
T9 sequence: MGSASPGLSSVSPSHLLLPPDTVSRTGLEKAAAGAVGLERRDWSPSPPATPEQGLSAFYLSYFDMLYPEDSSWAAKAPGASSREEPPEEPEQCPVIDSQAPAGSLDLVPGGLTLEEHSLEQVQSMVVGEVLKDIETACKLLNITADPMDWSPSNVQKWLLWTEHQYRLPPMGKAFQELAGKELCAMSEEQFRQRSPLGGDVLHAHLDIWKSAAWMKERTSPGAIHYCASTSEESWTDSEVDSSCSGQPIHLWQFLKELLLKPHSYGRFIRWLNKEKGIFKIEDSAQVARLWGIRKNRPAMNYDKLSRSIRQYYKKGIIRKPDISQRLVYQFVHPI
Conditions: protein: recombinant; tags: N-terminal GST; dsDNA, one strand shown. Put shortly: as §1

In a further experiment the target is T10, ETV7 (Homo sapiens, UniProt Q9Y603 1-341).
T10 sequence: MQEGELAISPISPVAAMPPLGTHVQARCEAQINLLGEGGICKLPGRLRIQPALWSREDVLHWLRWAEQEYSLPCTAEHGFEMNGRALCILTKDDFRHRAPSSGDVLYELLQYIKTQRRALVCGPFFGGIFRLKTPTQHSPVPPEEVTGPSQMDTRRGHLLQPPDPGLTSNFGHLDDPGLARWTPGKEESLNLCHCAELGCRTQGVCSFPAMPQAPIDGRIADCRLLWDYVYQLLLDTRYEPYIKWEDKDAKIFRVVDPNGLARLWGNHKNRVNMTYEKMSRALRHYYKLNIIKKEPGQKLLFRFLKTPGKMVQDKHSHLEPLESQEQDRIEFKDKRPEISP
Conditions: protein: recombinant; tags: N-terminal GST; dsDNA, one strand shown. In a few lines: as §1

The next experiment has as its target T11, ELF5 (Homo sapiens, UniProt Q9UKW6-2 1-255).
T11 sequence: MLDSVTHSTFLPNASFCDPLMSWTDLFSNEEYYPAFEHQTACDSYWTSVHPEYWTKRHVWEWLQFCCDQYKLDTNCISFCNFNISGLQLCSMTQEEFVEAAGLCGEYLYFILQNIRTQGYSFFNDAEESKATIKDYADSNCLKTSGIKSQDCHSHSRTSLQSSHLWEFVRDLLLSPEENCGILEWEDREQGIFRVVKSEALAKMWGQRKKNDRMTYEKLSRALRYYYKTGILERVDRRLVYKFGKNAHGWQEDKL
Conditions: protein: recombinant; tags: N-terminal GST; dsDNA, one strand shown. In a few lines:
as §1

A further experiment has as its target T12, ETV3 (Homo sapiens, UniProt P41162-2 1-143).
T12 sequence: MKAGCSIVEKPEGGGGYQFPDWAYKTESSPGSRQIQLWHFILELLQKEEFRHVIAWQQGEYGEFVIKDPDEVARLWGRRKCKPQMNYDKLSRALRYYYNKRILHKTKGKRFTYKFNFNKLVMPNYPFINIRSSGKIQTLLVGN
Conditions: protein: recombinant; tags: N-terminal GST; dsDNA, one strand shown. In a few lines:
as §1

Another experiment has as its target ETV6 (Homo sapiens, UniProt P41212 1-452). The following applies: protein: recombinant; tags: N-terminal GST; dsDNA, one strand shown. Put shortly:
as §1

Chain of HSF1 (Q00613 whole entry): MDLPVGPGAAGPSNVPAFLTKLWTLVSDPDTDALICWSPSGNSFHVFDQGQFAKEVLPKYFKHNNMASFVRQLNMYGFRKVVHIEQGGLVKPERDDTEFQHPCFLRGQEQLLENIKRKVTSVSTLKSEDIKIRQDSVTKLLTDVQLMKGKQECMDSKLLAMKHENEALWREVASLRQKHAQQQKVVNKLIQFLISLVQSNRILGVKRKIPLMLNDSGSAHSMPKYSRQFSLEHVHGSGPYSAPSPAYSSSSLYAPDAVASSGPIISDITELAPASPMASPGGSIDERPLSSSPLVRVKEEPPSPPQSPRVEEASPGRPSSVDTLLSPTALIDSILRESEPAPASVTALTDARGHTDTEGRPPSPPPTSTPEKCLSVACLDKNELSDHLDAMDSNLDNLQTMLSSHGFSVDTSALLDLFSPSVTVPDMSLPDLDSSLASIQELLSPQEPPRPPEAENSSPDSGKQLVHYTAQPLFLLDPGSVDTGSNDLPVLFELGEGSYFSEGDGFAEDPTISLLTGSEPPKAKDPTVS
Chain of ELF4 (Q99607 whole entry): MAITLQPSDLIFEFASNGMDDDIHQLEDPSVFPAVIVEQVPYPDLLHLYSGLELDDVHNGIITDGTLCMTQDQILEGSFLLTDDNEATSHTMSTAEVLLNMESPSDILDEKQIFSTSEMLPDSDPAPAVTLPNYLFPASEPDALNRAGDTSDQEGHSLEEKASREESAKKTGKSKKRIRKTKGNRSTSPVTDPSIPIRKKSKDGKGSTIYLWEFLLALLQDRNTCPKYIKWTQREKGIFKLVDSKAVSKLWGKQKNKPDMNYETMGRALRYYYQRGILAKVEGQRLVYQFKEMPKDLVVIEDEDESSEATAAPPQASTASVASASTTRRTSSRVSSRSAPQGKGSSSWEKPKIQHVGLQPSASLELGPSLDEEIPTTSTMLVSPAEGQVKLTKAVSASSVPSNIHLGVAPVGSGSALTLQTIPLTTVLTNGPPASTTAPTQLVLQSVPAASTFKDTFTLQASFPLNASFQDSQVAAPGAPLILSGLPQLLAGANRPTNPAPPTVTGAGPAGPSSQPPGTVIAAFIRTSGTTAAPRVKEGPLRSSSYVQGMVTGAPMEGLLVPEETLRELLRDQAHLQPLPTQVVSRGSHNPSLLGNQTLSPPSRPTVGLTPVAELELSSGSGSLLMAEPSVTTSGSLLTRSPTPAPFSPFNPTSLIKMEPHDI
Chain of ETV6 (P41212 whole entry): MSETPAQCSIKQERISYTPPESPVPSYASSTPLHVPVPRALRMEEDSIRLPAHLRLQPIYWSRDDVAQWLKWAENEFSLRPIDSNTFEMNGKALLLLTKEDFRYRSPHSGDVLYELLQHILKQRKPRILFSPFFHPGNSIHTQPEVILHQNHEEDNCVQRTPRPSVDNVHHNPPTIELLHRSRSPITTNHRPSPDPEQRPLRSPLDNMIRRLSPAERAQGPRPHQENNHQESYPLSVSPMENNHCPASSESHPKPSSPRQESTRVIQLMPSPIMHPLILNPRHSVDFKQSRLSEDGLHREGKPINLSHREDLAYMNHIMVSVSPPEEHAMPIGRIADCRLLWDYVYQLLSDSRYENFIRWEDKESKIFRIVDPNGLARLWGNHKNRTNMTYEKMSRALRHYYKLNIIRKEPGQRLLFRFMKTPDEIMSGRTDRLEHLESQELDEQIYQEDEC
Chain of CRX (O43186 whole entry): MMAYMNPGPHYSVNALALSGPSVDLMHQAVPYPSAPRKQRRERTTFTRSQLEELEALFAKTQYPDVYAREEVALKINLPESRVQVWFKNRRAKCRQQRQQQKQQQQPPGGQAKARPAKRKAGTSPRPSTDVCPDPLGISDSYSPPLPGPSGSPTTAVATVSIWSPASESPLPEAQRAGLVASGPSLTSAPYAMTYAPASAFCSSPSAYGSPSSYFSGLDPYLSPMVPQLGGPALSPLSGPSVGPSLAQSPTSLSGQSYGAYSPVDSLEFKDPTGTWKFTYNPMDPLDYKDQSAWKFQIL

For the sequence GGCTTC, the binding signal is 1.77 fold enrichment (6-mer frequency, TF over GST control) with FEV; 1.69 fold enrichment (6-mer frequency, TF over GST control) with ETV5; 1.45 fold enrichment (6-mer frequency, TF over GST control) in the experiment with HSF1; 1.6 fold enrichment (6-mer frequency, TF over GST control) with SPIC; 1.55 fold enrichment (6-mer frequency, TF over GST control) in the experiment with ELF4; 1.44 fold enrichment (6-mer frequency, TF over GST control) with ELK4. Besides, the binding signal was 1.76 fold enrichment (6-mer frequency, TF over GST control) in the experiment with ETV2; 1.64 fold enrichment (6-mer frequency, TF over GST control) with ELF3; 1.25 fold enrichment (6-mer frequency, TF over GST control) with CRX; 1.6 fold enrichment (6-mer frequency, TF over GST control) in the experiment with ETV1; 1.7 fold enrichment (6-mer frequency, TF over GST control) in the experiment with ERF; 1.61 fold enrichment (6-mer frequency, TF over GST control) with ETV3L. Besides, the binding signal with ETS2 is 1.7 fold enrichment (6-mer frequency, TF over GST control); in the experiment with SPDEF, 1.6 fold enrichment (6-mer frequency, TF over GST control); with ETV7, 1.54 fold enrichment (6-mer frequency, TF over GST control); with ELF5 it was 1.81 fold enrichment (6-mer frequency, TF over GST control); with ETV3 it was 1.65 fold enrichment (6-mer frequency, TF over GST control); with ETV6 it was 1.85 fold enrichment (6-mer frequency, TF over GST control).
